High-throughput results (PubChem BioAssay)
GSH bead fluor: compound fluoresces at 488/530 nm on GSH beads. GSH beads flow cytometry, compound fluorescence 488/530 nm; active compounds read high. fluorescence (KMESF) at 10 µM. actives 0.25% (n = 190,000). AID 1776; in the data active = fluorescence above about 89;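 also: glutathione beads carrying GST-tagged Bcl family fusion proteins plus one bare bead set; values are compound well signal with DMSO vehicle wells as background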
RGS4-Gao reg: modulates binding of RGS4 to human Galphao. Multiplexed bead flow cytometry; actives lie on both sides. binding response (% of control), % at 10 µM. P09471. actives 0.33% (n = 220,000); in the data active = binding response below about 49% or above about 150%; inactive = in between;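 also: fluorescent Galphao activated with aluminum fluoride binding bead-coupled RGS4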
Target sequence (P09471 whole entry, looked up): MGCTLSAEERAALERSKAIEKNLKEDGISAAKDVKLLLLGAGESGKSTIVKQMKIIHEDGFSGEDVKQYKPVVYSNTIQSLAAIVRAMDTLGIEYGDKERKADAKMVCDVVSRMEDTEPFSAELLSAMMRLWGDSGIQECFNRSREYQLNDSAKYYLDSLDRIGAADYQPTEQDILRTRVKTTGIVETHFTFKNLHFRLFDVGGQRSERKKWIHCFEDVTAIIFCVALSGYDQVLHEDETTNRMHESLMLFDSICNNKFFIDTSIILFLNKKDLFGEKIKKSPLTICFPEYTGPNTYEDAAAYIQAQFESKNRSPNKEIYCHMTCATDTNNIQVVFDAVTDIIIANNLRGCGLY
Avidin bead fluor: avidin bead compound fluorescence profile; Avidin beads, compound fluorescence 488/530 nm, flow cytometry; active compounds read high; actives 0.38% (n = 220,000); AID 1775; fluorescence (KMESF) at 10 µM; in the data active = fluorescence above about 47
RGS16-Gao: regulators of human RGS16-Galphao interaction; O15492+P09471; actives 0.38% (n = 220,000); bead-based flow cytometry RGS16-Galphao binding, fluorescence; actives lie on both sides; binding response (% of control), % at 10 µM; call rule not given here;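 also: Galphao activated by GDP with aluminum fluoride before binding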
Target sequence (O15492 whole entry, looked up): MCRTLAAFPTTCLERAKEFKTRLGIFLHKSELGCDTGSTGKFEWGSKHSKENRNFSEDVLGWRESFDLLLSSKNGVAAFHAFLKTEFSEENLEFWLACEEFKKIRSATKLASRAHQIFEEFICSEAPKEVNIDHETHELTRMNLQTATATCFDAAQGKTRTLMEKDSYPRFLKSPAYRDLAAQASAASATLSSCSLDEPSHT
Target sequence (P09471 whole entry, looked up): as the sequence (P09471 whole entry, looked up) above
RGS8-Gao reg: human RGS8-Galphao interaction regulation; P09471; multiplexed bead flow cytometry, RGS8-Galphao binding; actives lie on both sides; response (percent of control binding), % at 10 µM; actives 0.34% (n = 220,000); AID 1423; in the data active = response below about 60% or above about 140%; inactive = in between;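 also: Galphao activated as the GDP aluminium fluoride complex binding bead-coupled RGS8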
RGS7-Gao reg: modulates binding of RGS7 to human Galphao | binding response (% of control), % at 10 µM | actives 0.35% (n = 220,000) | Multiplexed bead flow cytometry; actives lie on both sides | P09471; in the data active = binding response below about 49% or above about 150%; inconclusive = no clear call, values can overlap the other calls; inactive = in between;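 also: fluorescent Galphao held in activated GDP-AlF4 state binding bead-coupled RGS7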
* = called active by the depositor; ? = inconclusive; · = no result shown. Hits are enriched below; roughly 1.2% of the tested compounds scored in any of these assays.

SMILES | GSH bead fluor | RGS4-Gao reg | Avidin bead fluor | RGS16-Gao | RGS8-Gao reg | RGS7-Gao reg
COc1ccc(S(=O)(=O)Nc2nncs2)cc1 | 20 | 102.7 | 49* | 116.0 | 104.0 | 108.7
O=C(O)C1C2C=CC(C2)C1C(=O)NCCc1cccc(Cl)c1 (configuration not stated) | 28 | 101.1 | 48* | 106.5 | 99.9 | 106.4
O=C(O)C(Cc1cc2ccccc2[nH]1)N1C(=O)C2CC=C(Cl)CC2C1=O (configuration not stated) | 117* | 99.2 | 7 | 104.1 | 97.2 | 97.5
Cc1cc(C)cc(SCc2noc(C(=O)NCCCN3CCOCC3)c2C(=O)NCCCN2CCOCC2)c1 | · | 104 | 8 | 100 | 100 | ?
NC(=O)c1ccc(N=Nc2c(-c3ccccc3)[nH]n(-c3ccccc3)c2=O)cc1 | 11 | 114.3 | 63* | 108.0 | 108.1 | ?
CCOc1ccc(NC(=S)Nc2ccc(OCC)cc2)cc1 | 14 | 101.2 | 12 | 107.9 | 104.3 | 100.8
CCOC(=O)c1[nH]c(C)c(C(=O)Nc2ccc(C)c(Cl)c2)c1C | 25 | 100.2 | 62* | 100.6 | 102.0 | 109.7
Cc1cccc(C)c1N1CCc2cn[nH]c21 | 12 | 102.5 | 48* | 100.0 | 95.7 | 102.0
COc1ccc(N(CC(=O)NC2CCCCC2)C(=O)CCCC(=O)Nc2ccccn2)c(OC)c1 | 14 | 113.5 | 84* | 103.0 | 103.4 | 131.7
Cc1cc(NC(=O)c2ccccc2F)nc2c1c(=O)oc1ccccc12 | 18 | 99.2 | 9 | 98.0 | 99.3 | 101.0
COc1cccc(/C=N/NC(=O)c2ccc(=O)n(C)c2)c1OC | 11 | 102.2 | 12 | 101.0 | 102.9 | 105.1
CN1CCN(C(=O)c2cnn3c(C(F)(F)F)cc(-c4cccs4)nc23)CC1 | 24 | 99.7 | 3 | 106.9 | 103.7 | 98.7
Cc1ccc(CNC(=O)c2cnc(-c3ccccn3)nc2C(F)(F)F)cc1 | 276* | 105.1 | 7 | 99.3 | 102.4 | 102.0
Cc1cc2occ(CC(=O)O)c2cc1C | 234* | 96.7 | 7 | 95.4 | 100.6 | 97.9
O=C(NCc1ccccn1)C(C(=O)c1ccc(F)cc1)n1ccccc1=O (configuration not stated) | 18 | 104.3 | 56* | 101.3 | 101.5 | 110.5
CCCCOc1ccc(N=Cc2cccs2)cc1 | 6 | 92.2 | 1 | 43.9 | 80.4 | 97.2
CCN1/C(=C/c2ccc3cc(C)ccc3[n+]2CC)Sc2cc(C)c(C)cc21 | 15 | 112.8 | 25 | 91.2 | 79.7 | 143.9
O=C(CSc1nnc(-c2ccc(S(=O)(=O)N3CCCC3)cc2)o1)NCc1ccccc1 | 113* | 95.7 | 7 | 103.3 | 99.6 | 101.4
N#C/C(=C/Nc1ccccc1)c1ccsc1 | 15 | 103.0 | 51* | 105.2 | 104.3 | 110.2
COc1ccc(NC(=O)CCNS(=O)(=O)c2ccc3c(c2)c(=O)n(C)c(=O)n3C)cc1 | 24 | 105.8 | 69* | 106.1 | 100.0 | 137.6
O=C(C1CCN(S(=O)(=O)N2CCC3(CC2)OCCO3)CC1)N1CCN(Cc2ccccc2)CC1 | 26 | 129.9 | 133* | 123.5 | 98.2 | 146.6
Cc1ccccc1-n1nc(C(=O)O)c(C)c(C#N)c1=O | 255* | 111.0 | 7 | 119.8 | 105.9 | 109.2
CCOc1ccc(N2C(=O)CC(N(Cc3ccco3)C(=O)CCC(=O)O)C2=O)cc1 (configuration not stated) | 60 | 98.5 | 23 | 109.5 | 104.2 | 99.3
O=S(=O)(CCc1ccccc1)/N=C/c1cccs1 | 17 | 118.1 | 51* | 123.5 | 98.3 | 118.0
CCCCOc1ccc(C(=O)N/C(=C/C=C/c2ccccc2)C(=O)NCCO)cc1 | 9 | 100.7 | 4 | 103.8 | 101.4 | 99.5
SMILES | GSH bead fluor | RGS4-Gao reg | Avidin bead fluor | RGS16-Gao | RGS8-Gao reg | RGS7-Gao reg
CCOc1ccccc1N1CC(C(=O)Nc2cccc(S(=O)(=O)N3CCCCC3)c2)CC1=O (configuration not stated) | 13 | 111.6 | 54* | 102.6 | 99.7 | ?
CC(C)c1nnc(SCC(=O)N2CCc3ccccc32)n1N | 16 | 99.7 | 8 | 95.2 | 96.6 | ?
Cc1cccc(Nc2nc(-c3c(C)nc4ccccn34)cs2)c1 | 9 | 98.6 | 24 | 95.2 | 101.0 | 98.3
CC1=CCC(C(=O)O)C(C(=O)Nc2nc3ccc(S(C)(=O)=O)cc3s2)C1 (configuration not stated) | 92* | 100.1 | 7 | 99.9 | 100.5 | 100.5
O=S(=O)(c1ccc(Br)s1)N1CCc2ccccc2C1 | 26 | 141.5 | 48* | 117.2 | 106.1 | 127.6
CCN1CCN(C(=S)Nc2ccc3nc4n(c(=O)c3c2)CCCCC4)CC1 | 14 | 99.8 | 18 | 99.4 | 100.7 | ?
Fc1cccc(NC(=S)NCCN2CCOCC2)c1 | 10 | 91.8 | 14 | 91.6 | 96.7 | 99.4
O=C(COC(=O)c1ccc(S(=O)(=O)NCc2ccco2)cc1)NC1CCCCC1 | 268* | 96.2 | 6 | 104.0 | 100.4 | 94.3
Cc1[nH]nc(Sc2ccccn2)c1[N+](=O)[O-] | 7 | 96.1 | 2 | 101.2 | 99.4 | 98.4
CC1CCN(S(=O)(=O)c2ccc3c(c2)oc(=O)n3CC(=O)N2c3ccccc3CC2C)CC1 (configuration not stated) | 21 | 93.0 | 56* | 143.5 | 106.9 | 91.4
CC(C)CC(NC(=O)C(CC(C)C)NC(=O)C(Cc1ccc(OCc2ccccc2)cc1)NC(=O)OC(C)(C)C)C(N)=O (configuration not stated) | 8 | 95.7 | 8 | 99.6 | 99.1 | 101.4
CCOC(=O)c1sc(-c2ccc(C(F)(F)F)cc2)nc1O | · | 95.5 | 6 | 95.4 | 99.8 | ?
COc1ccc(C2(CNC(=O)c3cccs3)CCOCC2)cc1 | 9 | 101.5 | 10 | 104.6 | 103.1 | 99.3
Cc1[nH]c2ccccc2c1/C=N/NC(=O)CNC(=O)c1cccs1 | · | 89.1 | 9 | 105.5 | 97.7 | ?
Cc1ccc(C(=O)NCC(=O)Nc2cccc(C(F)(F)F)c2)cc1 | 14 | 97.6 | 21 | 100.5 | 100.2 | 97.8
Cc1ccccc1-c1nnc(-c2cccs2)o1 | 14 | 102.3 | 10 | 99.1 | 102.1 | 102.1
Cc1ccc(C2NCCS2)cc1 (configuration not stated) | 9 | 104.4 | 4 | 98.0 | 74.3 | 105.3
COC(=O)c1cc(C(=O)NCCC(C)C)cc([N+](=O)[O-])c1 | 10 | 99.2 | 10 | 100.7 | 100.4 | 101.5
CC(=O)Nc1ccc(C(=O)OC2CCCCC2=O)cc1 (configuration not stated) | 280* | 101.0 | 6 | 102.2 | 99.8 | 100.0
Cn1nc(C(C)(C)C)c(NC(=O)c2cccs2)c1C(C)(C)C | · | 100.6 | 7 | 101.4 | 103.7 | ?
N#CC1=C(N)Oc2n[nH]c(-c3cccs3)c2C1c1ccccc1C(=O)O (configuration not stated) | 19 | 104.9 | 9 | 102.0 | 101.1 | 104.2
COc1ccc(C(C(=O)NC(C)(C)C)N(C(=O)CNC(=O)c2cccs2)c2ccc(NC(C)=O)cc2)cc1OC (configuration not stated) | 23 | 93.9 | 7 | 77.2 | 96.7 | 90.3
